Potency data for 40 compounds are collected here from PubChem BioAssay (Tox21).

Active and inactive are the calls of the source. A call without a number means that no potency is given here. Calls follow the shape of the dose curve; as a rule, active = well fitted curve in the direction sought with a large enough effect in the repeat runs; inconclusive = weak or mixed curves; inactive = flat fitted curve, though single readings scatter.

The assay can be described thus: qHTS assay to test for compound auto fluorescence at 535 nm (green) in HepG2 cell free culture (AID 720686). The settings on record: Cell-free medium, green autofluorescence 485/535 nm; series mostly up to 91.3 µM. From the text: U.S. Tox21 Program National Center for Advancing Translational Sciences [NCATS] NIH Chemical Genomics Center [NCGC] U.S. Environmental Protection Agency [EPA] National Institutes of Environmental Health Sciences [NIEHS] National Toxicology Program [NTP] U.S. Food and Drug Administration [FDA] Tox21 Assay Overview: Compound auto fluorescence often interferes with screening of the compound library against various biological targets and signaling pathways. Some of these compounds may have fluorophoric properties. Such properties may interfere with the assay outputs resulting in false positives and/or negatives. To decrease such complications and ensure the compound activities are relevant in terms of biological response, the Tox21 10K compound library was screened for auto fluorescence. From the fluorophores used as reporter signals in our screening assays, the auto fluorescence equivalencies of compounds against three fluorophores have been evaluated: Triamterene, Fluorescein and Rose Bengal sodium for blue, green and red fluorescence, respectively. The fluorescence intensities were measured using Excitation/Emission wavelengths at 405/460nm, 485/535nm and 540/590nm for blue, green and red labels, respectively. This assay includes the green fluorescence data.
Tox21 Assay Protocol Summary: 5 uL of culture medium (MEM containing 10% FBS) per well was dispensed into black wall/clear bottom 1536-well plates using a Multidrop Combi Dispenser (ThermoFisher Scientific, Waltham, MA). After 23 nL compound or DMSO vehicle was transferred into assay plate by a pintool work station (Kalypsys, San Diego, CA), fluorescence intensities in the assay plates were measured by an Envision (PerkinElmer, Shelton, CT) plate reader using three labels for measuring blue, green and red fluorescence at […] 460, 535 and 590nm respectively.
A general note: qHTS replaces the single test concentration by a dilution series.
As to `CN1CCC(Nc2ncc3ncnc(Nc4ccc(F)c(Cl)c4)c3n2)CC1`, the Potency result is “inactive”.

With `O=C(O)c1cc(O)c2c(c1)C(=O)c1cccc(O)c1C2=O`, the Potency result was “inactive”. In the case of `COC(=O)C1=C(C)NC(C)=C(C(=O)OCC(C)C)C1c1ccccc1[N+](=O)[O-]` (stereo not given) it was “inactive”; in that of `CCCC/C=C/CCCCO`, “inactive”. Consider `Cc1cccc(S(=O)(=O)O)c1C`, for which the Potency entry was “inactive”.

Consider `O=c1cccccc1O`, for which the Potency result is “inactive”. Take `CCCCCCCCCOC(=O)c1ccc(O)cc1`: the Potency result is “inactive”.

For `CC1(C)CCC(C)(C)c2cc(C(=O)Nc3ccc(C(=O)O)cc3)ccc21`, the Potency result was “inactive”. As for `Cc1ccc2oc(CN(Cc3ccccc3)C(=O)Nc3c(F)cc(F)cc3F)c(-c3ccc(Cl)cc3)c2c1`, the Potency entry is “inactive”. With `Oc1ccc(Cl)cc1Sc1cc(Cl)ccc1O`, the Potency entry was “inactive”. In the case of `CCCCCCCCCCCCCCCS(=O)(=O)Oc1ccccc1` it was “inactive”; in that of `CC(C)C(C)(C)C(C)(C)C(C)(C)S`, “inactive”; in that of `COc1ccc(C(=O)/C(Br)=C\C(=O)O)cc1`, “inactive”. As to `CN(C)c1ccc(SC#N)cc1`, the Potency result was “inactive”.

For `O=C(N/N=C/c1ccccc1O)c1ccncc1`, the Potency result was “inactive”.

Consider `Fc1ccc([C@@H]2CCNC[C@H]2COc2ccc3c(c2)OCO3)cc1`, for which the Potency result is “inactive”. As for `CCOc1nc2cccc(C(=O)OC(C)OC(=O)OC3CCCCC3)c2n1Cc1ccc(-c2ccccc2-c2nn[nH]n2)cc1` (stereo not given), the entry is “inactive”; as for `O=C(O)c1c(Cl)cccc1Cl`, “inactive”; as for `CCCCN1C(=O)[C@@H]([C@H](O)C2CCCCC2)NC(=O)C12CCN(Cc1ccc(Oc3ccc(C(=O)O)cc3)cc1)CC2`, “inactive”.

As to `Oc1ccc(C2(c3ccc(O)cc3)CC3CC2C2CCCC32)cc1` (stereo not given), the Potency entry is “inactive”. As for `CNC(=O)c1ccccc1`, the Potency entry is “inactive”. With `CO[Si](CCCNc1ccccc1)(OC)OC`, the Potency entry is “inactive”.

In the case of `C[C@H](CCC(=O)O)[C@H]1CC[C@H]2[C@@H]3CC[C@@H]4C[C@H](O)CC[C@]4(C)[C@H]3CC[C@]12C`, the Potency result was “inactive”. Take `On1ccccc1=S`: the Potency result is “inactive”.

Regarding `Nc1ccccc1O`, the Potency result is “inactive”. In the case of `C=C(C)C(=O)OCC[N+](C)(C)C` it was “inactive”; in that of `Cc1cc(N)c(S(=O)(=O)O)cc1Cl`, “inactive”; in that of `CCc1cc(Cc2cc(CC)cc(C(C)(C)C)c2O)c(O)c(C(C)(C)C)c1`, “inactive”.

For `NC(=O)N1C(=O)C(C(=O)c2cc(Cl)cs2)c2cc(F)c(Cl)cc21` (stereo not given), the Potency entry is “inactive”.

Consider `CN1CCN(CCC(=O)N2c3ccccc3Sc3ccc(C(F)(F)F)cc32)CC1`, for which the Potency entry was “inactive”.

With `NNc1nc(-c2ccc(N)cc2)cs1`, the Potency result is “inactive”. With `CCOc1ccc2nc3cc(N)ccc3c(N)c2c1`, the Potency result was “inactive”. In the case of `O=C1c2c(O)ccc(Nc3ccc(CCO)cc3)c2C(=O)c2c([N+](=O)[O-])ccc(O)c21` it was “inactive”; in that of `OCCN(CCO)c1nc(N2CCCCC2)c2nc(N(CCO)CCO)nc(N3CCCCC3)c2n1`, “inactive”; in that of `CC[C@H](c1ccc(O)cc1)[C@@H](CC)c1ccc(O)cc1`, “inactive”. For the compound `CCc1cc(Cc2cc(CC)c(N)c(CC)c2)cc(CC)c1N`, the Potency entry was “inactive”.

With `O=[N+]([O-])c1cc(Cl)c(Cl)c(Cl)c1Cl`, the Potency result is “inactive”.

For `O=C(Nc1cccc(C(F)(F)F)c1)c1cc(Br)cc(Br)c1O`, the Potency entry is “inactive”.

As to `CC[C@@]1(O)C(=O)OCc2c1cc1n(c2=O)Cc2cc3c(CN(C)C)c(O)ccc3nc2-1`, the Potency result is “inactive”. With `Oc1c(Cl)cc(Cl)c2cccnc12`, the Potency entry is “inactive”.
